Reference: PubChem BioAssay (EPA / NIEHS)
Where a structure was tested more than once in an assay, its records may differ in their call. Calls of active or inactive are those of the source. The calls were made as follows: active = hit-call score of the fitted dose curve at least 0.9, where 1 is the maximum; inactive = score below 0.9.

Assays:
[1] = read-out: Vascular cell adhesion molecule 1 (VCAM1), VCAM1 (gene 7412); assay: BSK_CASM3C_VCAM1: BioMAP Diversity Plus: CASM3C Assay for Vascular cell adhesion molecule 1 (VCAM1) Biomarker Activity (AID 2283055); conditions: primary human coronary artery smooth muscle cells; actives raise or lower the signal;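 also: VCAM-1 protein level quantified by ELISA on the cells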
[2] = read-out: Collagen III, COL3A1 (gene 1281); assay: BSK_hDFCGF_CollagenIII: BioMAP Diversity Plus: hDFCGF Assay for Collagen III Biomarker Activity (AID 2283056); conditions: primary human foreskin fibroblasts; actives raise or lower the signal
How it was run: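 ELISA read-out of collagen III from human skin fibroblast cultures sampled 24 h post-dosing. Values were derived by bidirectional fitting relative to the DMSO vehicle control.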

[3] = read-out: Epidermal growth factor receptor (EGFR), EGFR (gene 1956); assay: BSK_hDFCGF_EGFR: BioMAP Diversity Plus: hDFCGF Assay for Epidermal growth factor receptor (EGFR) Biomarker Activity (AID 2283057); conditions: primary human foreskin fibroblasts; actives raise or lower the signal
How it was run: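 EGFR levels by ELISA in human dermal fibroblast cultures, 24 h post-treatment, fitted bidirectionally versus DMSO. Parallel wells stained with sulforhodamine B to detect overt cytotoxicity.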

[4] = read-out: Interleukin-8 (IL8), CXCL8 (gene 3576); assay: BSK_hDFCGF_IL8: BioMAP Diversity Plus: hDFCGF Assay for Interleukin-8 (IL8) Biomarker Activity (AID 2283058); conditions: primary human foreskin fibroblasts; actives raise or lower the signal
How it was run: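 Cells used are human skin primary fibroblasts. Chemical is added, cultures run 24 h, then IL-8 is quantified by ELISA, and gain or loss versus DMSO control is fitted in both directions.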

[5] = BSK_hDFCGF_Proliferation: Cell Proliferation Assessment in the BioMAP Diversity Plus: hDFCGF Assay (AID 2283059); conditions: primary human foreskin fibroblasts;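 also: curves fitted for both rise and fall of signal versus DMSO baseline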
How it was run: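 Sub-confluent human foreskin fibroblast cultures receive test chemical […]. Relative cell number is quantified by sulforhodamine B staining (0.1%, after 10% TCA fixation) at 560 nm, with bidirectional fitting referenced to DMSO.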

[6] = read-out: Macrophage colony-stimulating factor (MCSF), CSF1 (gene 1435); assay: BSK_hDFCGF_MCSF: BioMAP Diversity Plus: hDFCGF Assay for Macrophage colony-stimulating factor (MCSF) Biomarker Activity (AID 2283060); conditions: primary human foreskin fibroblasts; actives raise or lower the signal
How it was run: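 Primary human foreskin fibroblasts dosed with chemical; 24 h later, M-CSF quantified by ELISA; curves fitted in both directions vs DMSO negative control.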

[7] = BSK_hDFCGF_SRB: Viability Assessment in the BioMAP Diversity Plus: hDFCGF Assay (AID 2283061); conditions: primary human foreskin fibroblasts;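 also: cells exposed to compound for 24 h before the read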
How it was run: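 Readout is SRB absorbance at 560 nm, reflecting total protein in parallel cultures of human foreskin fibroblasts harvested 24 h after chemical dosing. Activity was fitted bidirectionally relative to DMSO.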

[8] = read-out: TIMP metallopeptidase inhibitor 1 (TIMP1), TIMP1 (gene 7076); assay: BSK_hDFCGF_TIMP1: BioMAP Diversity Plus: hDFCGF Assay for TIMP metallopeptidase inhibitor 1 (TIMP1) Biomarker Activity (AID 2283062); conditions: primary human foreskin fibroblasts; actives raise or lower the signal
How it was run: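 Human skin fibroblasts (primary), hDFCGF system; compound exposure 24 h; TIMP-1 by ELISA; bidirectional fit vs DMSO negative control; overt cytotoxicity by SRB in parallel wells.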

[9] = read-out: Monokine induced gamma interferon (MIG), CXCL9 (gene 4283); assay: BSK_hDFCGF_MIG: BioMAP Diversity Plus: hDFCGF Assay for Monokine induced gamma interferon (MIG) Biomarker Activity (AID 2283063); conditions: primary human foreskin fibroblasts; actives raise or lower the signal
How it was run: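 Chemicals were added to primary human foreskin fibroblast cultures, which were sampled 24 h later. MIG levels were then quantified by ELISA and responses fitted in both directions relative to DMSO.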

[10] = read-out: Matrix Metallopeptidase 1 (MMP1), MMP1 (gene 4312); assay: BSK_hDFCGF_MMP1: BioMAP Diversity Plus: hDFCGF Assay for Matrix Metallopeptidase 1 (MMP1) Biomarker Activity (AID 2283064); conditions: primary human foreskin fibroblasts; actives raise or lower the signal
How it was run: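 MMP1 levels quantified by ELISA 24 h after dosing human dermal fibroblast cultures, with parallel SRB total-protein staining for overt cytotoxicity. Data fitted in both directions against DMSO baseline.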

[11] = read-out: Vascular cell adhesion molecule 1 (VCAM1), VCAM1 (gene 7412); assay: BSK_hDFCGF_VCAM1: BioMAP Diversity Plus: hDFCGF Assay for Vascular cell adhesion molecule 1 (VCAM1) Biomarker Activity (AID 2283065); conditions: primary human foreskin fibroblasts; actives raise or lower the signal;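 as to AC50: VCAM-1 protein level quantified by ELISA after 24 h chemical exposure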
How it was run: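 Human foreskin fibroblast primary cells, chemical exposure 24 h; VCAM-1 by ELISA; bidirectional fit, DMSO = negative control/baseline.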

[12] = read-out: Plasminogen activator inhibitor-1 (PAI1), SERPINE1 (gene 5054); assay: BSK_hDFCGF_PAI1: BioMAP Diversity Plus: hDFCGF Assay for Plasminogen activator inhibitor-1 (PAI1) Biomarker Activity (AID 2283066); conditions: primary human foreskin fibroblasts; actives raise or lower the signal
How it was run: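 PAI-1 levels in human dermal foreskin fibroblasts were quantified by ELISA 24 h after dosing, with gain or loss analysed against DMSO. Overt cytotoxicity was checked by sulforhodamine B total-protein staining in parallel cultures.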

[13] = read-out: Intercellular Adhesion Molecule 1 (ICAM1), ICAM1 (gene 3383); assay: BSK_KF3CT_ICAM1: BioMAP Diversity Plus: KF3CT Assay for Intercellular Adhesion Molecule 1 (ICAM1) Biomarker Activity (AID 2283067); conditions: primary human keratinocytes with fibroblasts; actives raise or lower the signal
How it was run: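 ICAM-1 levels are measured by ELISA 24 h after dosing a primary human co-culture of keratinocytes and foreskin fibroblasts. Activity in either direction is fitted relative to DMSO vehicle.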

[14] = read-out: Interferon-gamma inducible Protein 10 (IP10), CXCL10 (gene 3627); assay: BSK_KF3CT_IP10: BioMAP Diversity Plus: KF3CT Assay for Interferon-gamma inducible Protein 10 (IP10) Biomarker Activity (AID 2283068); conditions: primary human keratinocytes with fibroblasts; actives raise or lower the signal
How it was run: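 ELISA read-out of IP-10 after 24 h chemical dosing of human skin primary co-culture (keratinocytes, foreskin fibroblasts). Gain or loss of signal relative to DMSO, bidirectional curve fit.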

[15] = BSK_KF3CT_SRB: Viability Assessment in the BioMAP Diversity Plus: KF3CT Assay (AID 2283069); conditions: primary human keratinocytes with fibroblasts;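 also: read 24 h after compound addition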
How it was run: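 Cytotoxicity was gauged by SRB staining (0.1% SRB, 10% TCA fixation, 560 nm) of parallel cultures at 24 h. The cells were primary human skin keratinocytes co-cultured with fibroblasts, and activity was fitted in both directions against DMSO.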

[16] = read-out: Interleukin-1 alpha (IL1a), IL1A (gene 3552); assay: BSK_KF3CT_IL1a: BioMAP Diversity Plus: KF3CT Assay for Interleukin-1 alpha (IL1a) Biomarker Activity (AID 2283070); conditions: primary human keratinocytes with fibroblasts; actives raise or lower the signal
How it was run: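 IL-1a was detected by ELISA 24 h after chemical treatment of a co-culture of human skin keratinocytes and foreskin fibroblasts. Gain or loss of signal was fitted against the DMSO baseline.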

[17] = read-out: TIMP metallopeptidase inhibitor 2 (TIMP2), TIMP2 (gene 7077); assay: BSK_KF3CT_TIMP2: BioMAP Diversity Plus: KF3CT Assay for TIMP metallopeptidase inhibitor 2 (TIMP2) Biomarker Activity (AID 2283071); conditions: primary human keratinocytes with fibroblasts; actives raise or lower the signal
How it was run: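 TIMP-2 measured by ELISA at 24 h in human keratinocyte/fibroblast primary co-cultures exposed to chemicals. Both increases and decreases were fitted against DMSO. Parallel cultures were stained with SRB for total protein as an overt-cytotoxicity check.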

[18] = read-out: Transforming growth factor beta 1 (TGFb1), TGFB1 (gene 7040); assay: BSK_KF3CT_TGFb1: BioMAP Diversity Plus: KF3CT Assay for Transforming growth factor beta 1 (TGFb1) Biomarker Activity (AID 2283072); conditions: primary human keratinocytes with fibroblasts; actives raise or lower the signal
How it was run: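 ELISA quantifies TGF-b1 at 24 h post-dose in a primary human skin co-culture of keratinocytes and fibroblasts, with gain or loss judged against DMSO. Parallel SRB total-protein staining flags overt cytotoxicity.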

[19] = read-out: C-C motif chemokine 2 (Homo sapiens) (UniProt P13500); assay: BSK_KF3CT_MCP1: BioMAP Diversity Plus: KF3CT Assay for Monocyte Chemoattractant Protein 1 (MCP1/CCL2) Biomarker Activity (AID 2283073); conditions: primary human keratinocytes with fibroblasts; actives raise or lower the signal
How it was run: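 ELISA readout of MCP-1 after 24 h chemical dosing of a human skin primary co-culture of keratinocytes and foreskin fibroblasts. Activity was fitted in both directions against DMSO.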

[20] = read-out: Matrix Metallopeptidase 9 (MMP9), MMP9 (gene 4318); assay: BSK_KF3CT_MMP9: BioMAP Diversity Plus: KF3CT Assay for Matrix Metallopeptidase 9 (MMP9) Biomarker Activity (AID 2283074); conditions: primary human keratinocytes with fibroblasts; actives raise or lower the signal
How it was run: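 MMP-9 quantified by ELISA after 24 h chemical treatment of primary human skin keratinocyte/fibroblast co-cultures; gain or loss fitted against DMSO, with parallel SRB staining (0.1% SRB, 560 nm) for overt cytotoxicity.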

Measured: AC50

Clc1cccc(Cl)c1Cl
inactive: [1] | [2] | [3] | [4] | [5] | [6] | [7] | [8] | [9] | [10] | [11] | [12] | [13] | [14] | [15] | [16] | [17] | [18] | [19]

CC(C)(C)c1ccccc1O
inactive: [1] | [2] | [3] | [4] | [5] | [6] | [7] | [8] | [9] | [10] | [11] | [12] | [13] | [14] | [15] | [16] | [17] | [18] | [19] | [20]

CCCCOC(=O)COC(=O)c1ccccc1C(=O)OCCCC
inactive: [1] | [2] | [3] | [4] | [5] | [7] | [8] | [10] | [11] | [12] | [13] | [14] | [15] | [16] | [17] | [19]
active: [5] 20 µM | [11] 26.6 µM

Cc1cc(Cl)ccc1N
active: [5] 5.13 µM
inactive: [1] | [2] | [3] | [4] | [6] | [7] | [8] | [10] | [11] | [12] | [13] | [14] | [15] | [16] | [17] | [18] | [19] | [20]

CC1(C)[C@H](C(=O)O[C@H](C#N)c2cccc(Oc3ccccc3)c2)[C@@H]1/C=C(\Cl)C(F)(F)F
active: [2] 9.08 µM | [5] 7.37 µM | [10] 0.0141 µM | [17] 0.525 µM
inactive: [1] | [2] | [3] | [4] | [5] | [6] | [7] | [8] | [9] | [10] | [11] | [12] | [13] | [14] | [15] | [16] | [17] | [19]

O=[N+]([O-])c1cccc2ccccc12
inactive: [1] | [2] | [3] | [4] | [5] | [6] | [7] | [8] | [10] | [11] | [12] | [13] | [14] | [15] | [16] | [17] | [19]
